Laboratory results published in PubChem BioAssay AID1159580 (chemical genetic matrix, 2015).
Screen size: about 5,500 compounds; about 2,000 (36%) were called active. Another 18% or so got no clear call; they are omitted. Rule as the data show it: active = normalized growth mostly below about 0.91 (no sharp cut-off); inconclusive = no clear call, values can overlap the other calls; inactive = mostly above about 0.92. This is one part of the list.

Assay: chemical genetic growth profiling, strain panel (AID 1159580);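 also: tested at 20 µM; growth read once vehicle control cultures reached saturation at 30 °C; 1 = growth at the plate median or of vehicle wells; lower values mean less growth of the strain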
Conditions: growth OD
[1] = S. cerevisiae deletion strains, locus YAL013W, strain DEP1, stronger effect = lower value
[2] = S. cerevisiae deletion strains, locus YBR229C, strain ROT2, stronger effect = lower value
[3] = S. cerevisiae deletion strains, locus YDL101C, strain DUN1, stronger effect = lower value
[4] = S. cerevisiae deletion strains, locus YDR150W, strain NUM1, stronger effect = lower value
[5] = S. cerevisiae deletion strains, locus YEL061C, strain CIN8, stronger effect = lower value
[6] = S. cerevisiae deletion strains, locus YGR078C, strain PAC10, stronger effect = lower value
[7] = S. cerevisiae deletion strains, locus YHR030C, strain SLT2, stronger effect = lower value
[8] = S. cerevisiae deletion strains, locus YHR087W, strain rtc3, stronger effect = lower value
[9] = S. cerevisiae deletion strains, locus YJR043C, strain POL32, stronger effect = lower value
[10] = S. cerevisiae deletion strains, locus YJR075W, strain HOC1, stronger effect = lower value
[11] = S. cerevisiae deletion strains, locus YLR039C, strain RIC1, stronger effect = lower value
[12] = S. cerevisiae deletion strains, locus YLR058C, strain SHM2 (second series), stronger effect = lower value
[13] = S. cerevisiae deletion strains, locus YLR085C, strain ARP6, stronger effect = lower value
[14] = S. cerevisiae deletion strains, locus YLR262C, strain YPT6, stronger effect = lower value
[15] = S. cerevisiae deletion strains, locus YML094W, strain GIM5, stronger effect = lower value
[16] = S. cerevisiae deletion strains, locus YMR219W, strain ESC1, stronger effect = lower value
[17] = S. cerevisiae deletion strains, locus YMR263W, strain SAP30, stronger effect = lower value
[18] = S. cerevisiae deletion strains, locus YNL153C, strain GIM3, stronger effect = lower value
[19] = S. cerevisiae deletion strains, locus YNL298W, strain CLA4 (second series), stronger effect = lower value
[20] = S. cerevisiae deletion strains, locus YNL322C, strain KRE1, stronger effect = lower value
[21] = S. cerevisiae deletion strains, locus YNR030W, strain Alg12, stronger effect = lower value
[22] = S. cerevisiae deletion strains, locus YPL055C, strain LGE1, stronger effect = lower value
[23] = S. cerevisiae deletion strains, locus YPL241C, strain CIN2, stronger effect = lower value
[24] = S. cerevisiae deletion strains, locus YPR135W, strain CTF4, stronger effect = lower value
[25] = S. cerevisiae strains, strain wild type, stronger effect = lower value

Measured: normalized growth

COc1ccc(CN(Cc2ccc(OC)cc2)C(=O)c2cccs2)cc1
inactive: [1] 0.976 | [2] 0.974 | S. cerevisiae deletion strains, locus YCL061C, strain MRC1, stronger effect = lower value 1.01 | [3] 0.969 | S. cerevisiae deletion strains, locus YDL134C, strain PPH21, stronger effect = lower value 0.974 | [4] 0.98 | [5] 0.974 | [6] 1 | S. cerevisiae deletion strains, locus YGR229C, strain SMI1, stronger effect = lower value 0.976 | [7] 0.971 | [8] 0.959 | [9] 0.994 | [10] 0.976 | [11] 0.92 | [12] 0.99 | [13] 0.97 | [14] 0.925 | [15] 0.953 | [16] 0.992 | [17] 1.01 | S. cerevisiae deletion strains, locus YMR307W, strain GAS1, stronger effect = lower value 0.812 | S. cerevisiae deletion strains, locus YNL128W, strain TEP1, stronger effect = lower value 0.973 | [18] 0.993 | [19] 0.973 | [20] 0.994 | [21] 0.931 | S. cerevisiae deletion strains, locus YOL006C, strain TOP1, stronger effect = lower value 0.95 | [22] 0.945 | [23] 0.995 | [24] 0.952 | [25] 0.976

Cc1ccc(-n2nc(-c3ccc(OC(F)(F)F)cc3)cc2NC(=O)Nc2ccc(OC(F)(F)F)cc2)cc1C
inactive: [1] 1 | [2] 1.02 | [3] 1.01 | [4] 1.02 | [5] 1.01 | [6] 1.04 | [7] 1.09 | [8] 1.01 | [9] 1.02 | [10] 1.03 | S. cerevisiae deletion strains, locus YKL190W, strain CNB1, stronger effect = lower value 1.02 | [11] 1.08 | [12] 1.02 | [13] 1.17 | [14] 1.05 | [15] 1.02 | [16] 1.02 | [17] 1.05 | [18] 0.996 | [19] 1.05 | [20] 1 | [21] 1.01 | [22] 1.06 | [23] 1.08 | [24] 0.996 | [25] 1.02

Nc1cc(-c2ccc(OC(F)(F)F)cc2)nn1-c1ccc(Cl)c(Cl)c1
inactive: S. cerevisiae deletion strains, locus YAR019C, strain CDC15, stronger effect = lower value 0.979 | S. cerevisiae deletion strains, locus YBL105C, strain PKC1, stronger effect = lower value 1.01 | S. cerevisiae deletion strains, locus YBR135W, strain CKS1, stronger effect = lower value 0.981 | S. cerevisiae deletion strains, locus YBR136W, strain MEC1, stronger effect = lower value 1.02 | S. cerevisiae deletion strains, locus YBR160W, strain CDC28, stronger effect = lower value 0.983 | S. cerevisiae deletion strains, locus YDL017W, strain CDC7, stronger effect = lower value 0.994 | S. cerevisiae deletion strains, locus YDL028C, strain MPS1, stronger effect = lower value 1.01 | [3] 1 | S. cerevisiae deletion strains, locus YDL108W, strain KIN28, stronger effect = lower value 1.01 | S. cerevisiae deletion strains, locus YDL132W, strain cdc53, stronger effect = lower value 0.971 | S. cerevisiae deletion strains, locus YDR052C, strain DBF4, stronger effect = lower value 0.985 | S. cerevisiae deletion strains, locus YDR054C, strain cdc34, stronger effect = lower value 0.904 | S. cerevisiae deletion strains, locus YDR226W, strain ADK1, stronger effect = lower value 0.983 | S. cerevisiae deletion strains, locus YFL009W, strain cdc4, stronger effect = lower value 1.01 | S. cerevisiae deletion strains, locus YFL029C, strain CAK1, stronger effect = lower value 0.969 | S. cerevisiae deletion strains, locus YFR003C, strain YPI1, stronger effect = lower value 1 | S. cerevisiae deletion strains, locus YFR028C, strain CDC14, stronger effect = lower value 1 | S. cerevisiae deletion strains, locus YHR205W, strain SCH9, stronger effect = lower value 0.635 | S. cerevisiae deletion strains, locus YIL147C, strain SLN1, stronger effect = lower value 1 | S. cerevisiae deletion strains, locus YJR016C, strain ILV3, stronger effect = lower value 1 | S. cerevisiae deletion strains, locus YJR066W, strain TOR1, stronger effect = lower value 0.669 | S. cerevisiae deletion strains, locus YKL193C, strain SDS22, stronger effect = lower value 0.982 | S. cerevisiae deletion strains, locus YLR403W, strain SFP1, stronger effect = lower value 0.676 | S. cerevisiae deletion strains, locus YMR001C, strain CDC5, stronger effect = lower value 0.999 | S. cerevisiae deletion strains, locus YMR277W, strain FCP1, stronger effect = lower value 0.993 | S. cerevisiae deletion strains, locus YNL006W, strain LST8, stronger effect = lower value 1 | S. cerevisiae deletion strains, locus YNL161W, strain CBK1, stronger effect = lower value 0.992 | S. cerevisiae deletion strains, locus YNL207W, strain RIO2, stronger effect = lower value 0.989 | S. cerevisiae deletion strains, locus YNL222W, strain SSU72, stronger effect = lower value 0.99 | S. cerevisiae deletion strains, locus YOL078W, strain AVO1, stronger effect = lower value 1 | S. cerevisiae deletion strains, locus YOR329C, strain SCD5, stronger effect = lower value 1.01 | S. cerevisiae deletion strains, locus YPL209C, strain IPL1, stronger effect = lower value 0.966 | S. cerevisiae deletion strains, locus YPR025C, strain CCL1, stronger effect = lower value 0.975 | S. cerevisiae deletion strains, strain TSCII, stronger effect = lower value 1.01
active: S. cerevisiae deletion strains, locus YDL214C, strain PRR2, stronger effect = lower value 0.565 | S. cerevisiae deletion strains, locus YDR477W, strain SNF1, stronger effect = lower value 0.487 | S. cerevisiae deletion strains, locus YER123W, strain YCK3, stronger effect = lower value 0.249 | S. cerevisiae deletion strains, locus YER133W, strain GLC7, stronger effect = lower value 0.577 | S. cerevisiae deletion strains, locus YFR019W, strain FAB1, stronger effect = lower value 0.574 | S. cerevisiae deletion strains, locus YGR040W, strain KSS1, stronger effect = lower value 0.488 | S. cerevisiae deletion strains, locus YGR052W, strain FMP48, stronger effect = lower value 0.446 | S. cerevisiae deletion strains, locus YGR092W, strain DBF2, stronger effect = lower value 0.388 | [7] 0.317 | S. cerevisiae deletion strains, locus YHR079C, strain IRE1, stronger effect = lower value 0.448 | S. cerevisiae deletion strains, locus YHR082C, strain KSP1, stronger effect = lower value 0.521 | S. cerevisiae deletion strains, locus YJL095W, strain BCK1, stronger effect = lower value 0.254 | S. cerevisiae deletion strains, locus YJL157C, strain FAR1, stronger effect = lower value 0.706 | S. cerevisiae deletion strains, locus YJR066W, strain TOR1 (second series), stronger effect = lower value 0.589 | S. cerevisiae deletion strains, locus YKL048C, strain ELM1, stronger effect = lower value 0.752 | S. cerevisiae deletion strains, locus YKL067W, strain YNK1, stronger effect = lower value 0.597 | S. cerevisiae deletion strains, locus YKL101W, strain HSL1, stronger effect = lower value 0.268 | S. cerevisiae deletion strains, locus YKL203C, strain TOR2, stronger effect = lower value 0.454 | S. cerevisiae deletion strains, locus YLR113W, strain HOG1, stronger effect = lower value 0.317 | S. cerevisiae deletion strains, locus YLR133W, strain CKI1, stronger effect = lower value 0.644 | S. cerevisiae deletion strains, locus YML070W, strain DAK1, stronger effect = lower value 0.439 | S. cerevisiae deletion strains, locus YMR205C, strain PFK2 (second series), stronger effect = lower value 0.605 | S. cerevisiae deletion strains, locus YNL020C, strain ARK1, stronger effect = lower value 0.53 | S. cerevisiae deletion strains, locus YNL183C, strain NPR1, stronger effect = lower value 0.378 | S. cerevisiae deletion strains, locus YNL307C, strain MCK1 (second series), stronger effect = lower value 0.335 | S. cerevisiae deletion strains, locus YOL136C, strain PFK27, stronger effect = lower value 0.672 | S. cerevisiae deletion strains, locus YOR061W, strain CKA2, stronger effect = lower value 0.355 | S. cerevisiae deletion strains, locus YOR119C, strain RIO1, stronger effect = lower value 0.528 | S. cerevisiae deletion strains, locus YOR231W, strain MKK1, stronger effect = lower value 0.349 | S. cerevisiae deletion strains, locus YPL031C, strain PHO85, stronger effect = lower value 0.29 | S. cerevisiae deletion strains, locus YPL153C, strain RAD53, stronger effect = lower value 0.193 | S. cerevisiae deletion strains, locus YPL204W, strain HRR25, stronger effect = lower value 0.285 | S. cerevisiae deletion strains, locus YPL256C, strain CLN2, stronger effect = lower value 0.604 | S. cerevisiae deletion strains, locus YPR106W, strain ISR1, stronger effect = lower value 0.643
